Experimental data reported in PubChem BioAssay (NCI).
About 83,000 compounds went through this panel and 20% of them were active in at least one assay; those are over-represented in the sample as a whole.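 Single-concentration screen, 48 h exposure, 96-well plates. Endpoint: percent growth. Below 10 = active.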 The source made the active and inactive calls.

Tests used:
Assay in all cases: NCI-60 one-dose screen, 48 h (100 = growth as untreated, 0 = no growth, -100 = all killed)
Settings in all cases: 10 µM unless noted
[1] = tested on: DU-145 prostate
[2] = tested on: K-562 leukemia
[3] = tested on: MALME-3M melanoma
[4] = tested on: MDA-MB-231 breast
[5] = tested on: RXF 393 renal
[6] = tested on: SF-268 CNS
[7] = tested on: SF-295 CNS
[8] = tested on: SF-539 CNS
[9] = tested on: UACC-257 melanoma
[10] = tested on: M14 melanoma
[11] = tested on: HCT-15 colon
[12] = tested on: HT29 colon
[13] = tested on: SNB-75 CNS
[14] = tested on: SNB-19 CNS
[15] = tested on: U251 CNS
[16] = tested on: SK-MEL-5 melanoma
[17] = tested on: UACC-62 melanoma
[18] = tested on: LOX IMVI melanoma
[19] = tested on: SK-MEL-28 melanoma
[20] = tested on: PC-3 prostate

Measured: growth

COc1cc(-c2nc(NC(C)=O)sc2-c2ccnc(NCCNS(=O)(=O)c3ccccc3)n2)ccc1Cl
active: [8] 8.69% | [10] -20.4% | [12] 3.97% | [16] 1.64%
inactive: [1] 53.4% | [2] 13.8% | [3] 27.9% | [4] 35.1% | [5] 36.7% | [6] 38.4% | [7] 10.9% | [9] 47.1% | [11] 31.7% | [13] 15.7% | [14] 53.9% | [15] 31.5% | [17] 23% | [18] 32.1% | [19] 35.6%

CCNC(=O)Oc1ccc(/C(=C(/C)Cc2ccc(OC)cc2)c2ccc(OCCN3CCCC3)cc2)cc1
active: [2] 2.41% | [10] 2.05% | [12] 7.46%
inactive: [1] 87.1% | [3] 80.6% | [4] 79.8% | [5] 76.3% | [6] 78.2% | [7] 79.3% | [8] 76.8% | [9] 105% | [11] 45.9% | [13] 73.8% | [14] 80.4% | [15] 54.3% | [16] 57.7% | [17] 69.1% | [18] 60.8% | [19] 66.1%

CCOc1ccc(NC(=O)c2cc(OC)c(OC)c(OC)c2)cc1
inactive: [1] 54% | [2] 17% | [3] 38.2% | [4] 62.7% | [5] 39.8% | [6] 47.6% | [7] 26.2% | [8] 23.5% | [9] 50.1% | [10] 16.5% | [11] 31.8% | [12] 11.5% | [13] 30.5% | [14] 49.6% | [15] 30.1% | [16] 28.7% | [17] 35.7% | [18] 35.5% | [19] 66.4%

COc1cc(-c2nc(SCCC(C)C)nc(N3CCOCC3)c2C#N)cc(OC)c1OC
inactive: [1] 41.6% | [2] 74.5% | [3] 92.3% | [4] 68.5% | [5] 101% | [6] 40.3% | [7] 98.9% | [8] 55.5% | [9] 95.8% | [10] 96% | [11] 68.3% | [12] 19.2% | [13] 53.4% | [14] 65.8% | [16] 102% | [17] 91.4% | [18] 83.2% | [19] 108%
active: [15] 5.83%

Cc1ccc(C)c2c1C(O)(C#Cc1ccccc1)c1ccccc1C2(O)C#Cc1ccccc1 (stereo not drawn)
active: [7] 4.71%
inactive: [1] 87% | [2] 22.2% | [3] 39.2% | [4] 77% | [5] 64.5% | [6] 56.5% | [8] 56.8% | [9] 63% | [10] 58.9% | [11] 27.7% | [12] 38.9% | [13] 48.3% | [14] 70.4% | [15] 34.3% | [16] 36.8% | [17] 53.4% | [18] 42.5% | [19] 80.4%

C#CC#CC#CC#CC#CC#CC#CC#CCC1OCC(COC(=O)O[C@@H](C(=O)O[C@H]2C[C@@]3(O)[C@@H](OC(=O)c4ccccc4)[C@@H]4[C@]5(OC(C)=O)CO[C@@H]5C[C@H](O)[C@@]4(C)C(=O)[C@H](OC(C)=O)C(=C2C)C3(C)C)[C@@H](NC(=O)c2ccccc2)c2ccccc2)O1 (stereo partly drawn)
inactive: [2] 12.6% | [3] 41.9% | [4] 20% | [6] 34.4% | [9] 53% | [11] 66.8% | [14] 18.9% | [15] 17.9% | [20] 19.4% | [16] 23.4% | [18] 26.9% | [19] 59.2%
active: [1] 6.68% | [5] -9.54% | [7] 4.59% | [8] -0.927% | [10] -22% | [12] 5.02% | [13] -25.2%

COc1ccc(/C=C/C(=O)c2cc3c(N)c(C(=O)Nc4ccc(OC)cc4)sc3nc2C)cc1
inactive: [1] 17.5% | [2] 17.9% | [3] 49.1% | [4] 24.7% | [6] 39.5% | [7] 11.6% | [9] 55.3% | [10] 10.2% | [11] 20.6% | [14] 16.3% | [15] 20.2% | [17] 21.8% | [18] 31.6% | [19] 55.7%
active: [5] -14.4% | [8] -25.5% | [12] -18% | [13] 2.43% | [16] 9.81%
